Broadly, the % inhibition is the relative decrease from the control value, in per cent.

Values joined by “and” are separate entries in the source; they are usually repeats but may differ in a detail not shown here. Equal values may be shown once. Hit rate of the full screen: of about 4,400 compounds, about 390 (8.9%) showed an effect of 50% or more. The full list was thinned out, with strong results kept by preference.

The test system of the assay is Trypanosoma brucei. Briefly: DNDI: Inhibition of Human African Trypanosomiasis, SBRI 427, in vitro at 2 ug.mL-1. The format is functional.
For the compound `CCCCN(CCC#N)Cc1coc(-c2ccc(C)cc2)n1`, the “% inhibition” value stood at -2%. The value for `Brc1ccc(-c2nc(CNCc3cccnc3)co2)cc1` was -36%; that for `CCOc1ccc(-c2nc(CN3CCc4cc(OC)c(OC)cc4C3C(C)C)co2)cc1` (stereo not drawn) was 15%. The value for `COc1ccc(CN/C(=N\O)c2ccc(Oc3ccc(Cl)cc3)nc2)cc1` was 6%. For the compound `Fc1cccc(-c2nc(CNCc3cccc4ccccc34)co2)c1`, the “% inhibition” value amounted to 17%. The value for `O/N=C(\NCC1CCCCC1)c1ccc(Oc2ccc(Cl)cc2)nc1` was 93%; that for `CSc1ccc(Oc2cc(/C(=N/O)NCC3CCCO3)ccn2)cc1` (stereo not drawn) was 6%; that for `CCC(C)(C)N/C(=N\O)c1ccnc(Oc2cccc(F)c2)c1` was 1%. The value for `O/N=C(\NCc1ccco1)c1cccnc1OCc1ccccc1` was 17%; that for `CC(C)c1cccc(Oc2ccc(/C(=N/O)N(C)Cc3cccnc3)cn2)c1` was 99%. The value for `NCCc1cn(Cc2coc(-c3cccc4ccccc34)n2)cn1` was 73%; that for `CC(C)c1ccc(N/C(=N\O)c2ccc(Oc3cccc4ccccc34)nc2)cc1` was 16%; that for `CC(NCc1coc(-c2cccs2)n1)C1CCCCC1` (stereo not drawn) was -3%.

As for `CCOc1ccccc1-c1nc(CNc2ccccc2)co1`, the “% inhibition” value is recorded as 6%.

Take `COC(=O)C1CCN(Cc2coc(-c3ccc(O)cc3)n2)CC1`: the “% inhibition” value is recorded as -3%.

For `Cc1ccc(Oc2nc(C)ccc2/C(=N/O)NC2CCCC2)c(C)c1`, the “% inhibition” value was 25%. The value for `CCOc1ccc(Oc2cc(/C(=N/O)NC3CCc4ccccc43)ccn2)cc1` (stereo not drawn) was 29%. As to `CC(C)(C)CN/C(=N\O)c1cccnc1Oc1c(F)cccc1F`, the “% inhibition” value is 100%. The value for `CSc1ccc(Oc2ncccc2/C(=N/O)NCc2ccccn2)cc1C` was 2%; that for `O/N=C(/c1ccc(Oc2cccc(F)c2)nc1)N1CCN(c2ccccc2)CC1` was 2%. With `Cc1ccccc1-c1nc(CN(C)C(C)c2ccccc2)co1` (stereo not drawn), the “% inhibition” value is recorded as 13%. As for `Cc1ccc(/C(=N/O)NCC(C)(C)C)c(Oc2cc(Cl)ccc2Cl)n1`, the “% inhibition” value stood at 100%. The value for `COCCN(CCOC)Cc1coc(-c2ccc(C(C)(C)C)cc2)n1` was -1%.

As for `CCOc1ccccc1CN/C(=N\O)c1ccc(Oc2ccc(C)cc2OC)nc1`, the “% inhibition” value came out at 25%. The value for `Cc1ccc(/C(=N/O)N2CCCC2)c(Oc2ccc3ccccc3c2)n1` was 25%; that for `O/N=C(\NCC1CCCCC1)c1cccnc1Oc1c(F)cccc1F` was 99%; that for `CCOC(=O)C1CCCN(Cc2coc(-c3ccc(Br)cc3)n2)C1` (stereo not drawn) was 0%. As for `CCOc1ccccc1CN/C(=N\O)c1ccc(Oc2ccc(Cl)cc2)nc1`, the “% inhibition” value is reported as 1%. The value for `CC(C)COc1ncccc1/C(=N/O)NC1CCC1` was 97%; that for `Cc1cccc(Oc2nc(C)ccc2/C(=N/O)NCC(C)C)c1` was 94%.

Consider `CCCCC(CC)CNCc1coc(-c2ccc(C)cc2)n1` (stereo not drawn), for which the “% inhibition” value is 10%. The value for `COc1cccc(Oc2ccc(/C(=N/O)NC3CC(C)CC(C)(C)C3)cn2)c1` (stereo not drawn) was 7%. Turning to `CN(Cc1coc(-c2ccc(C(F)(F)F)cc2)n1)Cc1ccco1`, the “% inhibition” value was 18%. As to `COc1ccc(-c2nc(CNCC3CCCO3)co2)cc1` (stereo not drawn), the “% inhibition” value is on record as -10%. The value for `COCC(C)N/C(=N\O)c1ccnc(Oc2cccc(F)c2)c1` (stereo not drawn) was 8%; that for `CCN1CCN(Cc2coc(-c3ccc(C(F)(F)F)cc3)n2)CC1` was 10%; that for `CCN(Cc1coc(-c2cccc3ccccc23)n1)c1ccc2c(c1)OCO2` was 29%. The value for `CN(C)CCN(Cc1ccccc1)Cc1coc(-c2ccc(Br)cc2)n1` was 23%. The value for `O/N=C(/c1cccnc1OC1CCC1)N1CCN(c2ccc(F)cc2)CC1` was 7%; that for `O/N=C(\NCC1CCCCC1)c1cccnc1OCC(F)(F)F` was 0%.

Take `C=CCc1ccc(Oc2cc(/C(=N/O)NCc3ccncc3)ccn2)c(OC)c1`: the “% inhibition” value was 23%. Regarding `CSc1ccc(Oc2cc(/C(=N/O)NC3CCC(C)CC3)ccn2)cc1` (stereo not drawn), the “% inhibition” value was 9%. The value for `FC(F)(F)c1ccc(-c2nc(CN3CCN(c4ncccn4)CC3)co2)cc1` was 4%. The value for `O/N=C(\NCc1ccccc1)c1ccc(Oc2ccc(Cl)cc2)nc1` was 57%; that for `Cc1ccccc1-c1nc(CN(Cc2ccccc2)C(C)C)co1` was 7%.

For the compound `O/N=C(\NCc1ccncc1)c1cccnc1Oc1ccc2oc3ccccc3c2c1`, the “% inhibition” value was 10%.

For the compound `CCC(C)(C)N/C(=N\O)c1cccnc1OCC(C)(C)C`, the “% inhibition” value is on record as 11%. As to `CCC(NCc1coc(-c2ccc(OC)cc2)n1)c1ccccc1` (stereo not drawn), the “% inhibition” value is 12% and 8%. Regarding `O/N=C(\NC1CCN(Cc2ccccc2)C1)c1cccnc1Oc1ccccc1Cl` (stereo not drawn), the “% inhibition” value came to 2%. The value for `Cc1cccc(Oc2nc(C)ccc2/C(=N/O)NC2CCCCC2)c1` was 98%; that for `O=C(c1ccco1)N1CCN(Cc2coc(-c3ccc(Cl)cc3Cl)n2)CC1` was 21%; that for `Cc1cccc(N2CCN(Cc3coc(-c4ccc(Br)cc4)n3)CC2C)c1` (stereo not drawn) was 15%.

Regarding `COc1ccc(N2CCN(Cc3coc(-c4ccc(F)cc4)n3)CC2)cc1`, the “% inhibition” value is on record as -1%.

`COc1cccc(-c2nc(Cn3nc(N)cc3C)co2)c1`: the “% inhibition” value amounted to 18%. The value for `COc1cccc(N2CCN(Cc3coc(-c4ccc(F)cc4)n3)CC2)c1` was -1%; that for `Cc1ccc(Oc2nc(C)ccc2/C(=N/O)NC2CC2)cc1` was 30%; that for `Cc1ccc(/C(=N/O)NCc2c(F)cccc2F)c(Oc2cc(Cl)ccc2Cl)n1` was 35%.

For `CC(C)Oc1ccccc1Oc1ncccc1/C(=N/O)NC1CCCCC1`, the “% inhibition” value is recorded as 99%. The value for `COCCN(/C(=N\O)c1ccc(C)nc1OCc1ccccc1F)C(C)C` was 18%; that for `CC(NCc1coc(-c2ccc(OC(F)(F)F)cc2)n1)c1cccc2ccccc12` (stereo not drawn) was -34%.

As to `CN(Cc1cccnc1)Cc1coc(-c2ccc(Cl)cc2Cl)n1`, the “% inhibition” value stood at 36%. The value for `Cc1ccc(-c2nc(CNC[C@@H]3CCCO3)co2)cc1` was 12%; that for `CCc1ccc(Oc2ncccc2/C(=N/O)NCc2ccncc2)cc1` was 5%; that for `NCCc1cn(Cc2coc(-c3ccc(Cl)cc3Cl)n2)cn1` was 75%. The value for `Brc1ccc(-c2nc(CNCCCn3ccnc3)co2)cc1` was 56%.

With `Cc1cccc(Oc2ccc(/C(=N/O)NCC3CCCCC3)cn2)c1`, the “% inhibition” value was determined as 36%. As for `COc1ccc(Oc2ncccc2/C(=N/O)NCc2ccco2)cc1`, the “% inhibition” value is reported as -14%. The value for `CCOc1ccccc1-c1nc(CN2CCN(c3cc(C)nc4ccccc34)CC2)co1` was 14%.

Values taken from ChEMBL document CHEMBL1857833, “Screening and optimization of specific chemical series against human African Trypanosomiasis (HAT)”.
